# Hits are enriched below; roughly 3.1% of the tested compounds scored in any of these assays.
# uPA generation – blocks generation of uPA at the cell surface; AID 540303; 0.31% of 330,000 active; cell surface uPA generation assay, qHTS; Potency, µM (series often up to 38.3 µM), most hits filed as inhibitors; active means well fitted inhibition curve with a large enough effect; inconclusive means small, poorly fitted or top-dose-only effect; inactive means no such curve, though single readings can be large or run the other way; tested in mouse RAW 264.7 cells; further: nearly all actives have a fitted effect of over 55% in size
# TSHR antagonist – antagonists of human thyroid stimulating hormone receptor. P16473. TSHR-expressing cells, TSH-stimulated cAMP HTRF, 2 h; stronger effect = lower value. activity change, negative = inhibition, % at 11.5 µM. 0.2% of 330,000 active;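 active means activity change below a set negative limit, meaning inhibition stronger than a set level, cut at about -70% in these data; inconclusive means activity change between two set negative limits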
#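 Antagonism was scored as loss of TSH-driven cAMP in TSHR cells, stimulated with 4nM TSH (EC80) for 2 hours at 37 deg C and detected by homogeneous HTRF competition immunoassay.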
# PLK1 PBD block – PLK1 (human) polo-box domain binding inhibition. P53350. Plk1 PBD binding of FITC phosphopeptide, fluorescence polarization. Potency, µM, usual class: inhibitors. 2.8% of 360,000 active. AID 720504; further: series mostly up to about 57 µM; nearly all actives have a fitted effect of over 65% in size
# TSG101-PTAP inh – blocks PTAP/TSG101 interaction to inhibit HIV-1 budding. Q99816. Fluorescence polarization, FITC-PTAP peptide / Tsg101 binding. Potency, µM (doses to about 115 µM), usual class: inhibitors. 340,000 tested, under 10 active. AID 493005; active means well fitted inhibition curve with a large enough effect in the main read-out, with a control signal flat, not every such curve was filed as active; inconclusive means small, poorly fitted or top-dose-only effect, or effect the other way, or a change in a side signal; inactive means no such curve, though single readings can be large or run the other way
#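 Tsg101 binding domain (10 uM final) was mixed with compound and a FITC-labeled PTAP peptide (50 nM final) in HEPES pH 7.5 buffer with NaCl, Tween 20, EDTA and TCEP; fluorescence polarization was read after 20 min at r.t.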
# VDR inhibitor – blocks the human vitamin D receptor; P11473; VDR-SRC2-3 peptide fluorescence polarization, 2 h; Potency, µM, actives largely listed as inhibitors; 0.93% of 400,000 active; AID 504847
# Target sequence (P11473 whole entry, looked up): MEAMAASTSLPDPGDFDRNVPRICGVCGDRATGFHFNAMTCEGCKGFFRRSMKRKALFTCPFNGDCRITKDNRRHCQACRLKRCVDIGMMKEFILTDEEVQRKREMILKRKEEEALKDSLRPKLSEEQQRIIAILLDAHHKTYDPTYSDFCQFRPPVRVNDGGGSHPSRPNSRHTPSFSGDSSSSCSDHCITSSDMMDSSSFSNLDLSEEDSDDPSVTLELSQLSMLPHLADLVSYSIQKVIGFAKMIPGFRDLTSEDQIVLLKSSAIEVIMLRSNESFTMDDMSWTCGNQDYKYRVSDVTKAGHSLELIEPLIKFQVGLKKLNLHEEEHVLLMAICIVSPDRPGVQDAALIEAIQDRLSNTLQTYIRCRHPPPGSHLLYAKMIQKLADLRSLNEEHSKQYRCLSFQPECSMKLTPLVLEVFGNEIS
#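 Fluorescence polarization assay measuring small-molecule disruption of VDR binding to the coregulator peptide SRC2-3. Compounds were pin-transferred (23 nl) into the reagent mix and incubated 2 h at room temperature before reading.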
# TbPYK confirm – Trypanosoma brucei pyruvate kinase inhibition, cherry-pick confirmation. recombinant TbPYK, Kinase-Glo ATP luminescence. Potency, µM (series often up to 76.9 µM), usual class: inhibitors. AID 720569. 67% of 890 active. shares compounds with PLK1 PBD block; further: nearly all actives have a fitted effect of over 70% in size
# TbPYK ADP-Glo – inhibits T. brucei pyruvate kinase in orthogonal ADP-Glo assay; shares compounds with PLK1 PBD block; recombinant TbPYK, ADP-Glo luminescence, 60 min; Potency, µM (top dose mostly 76.9 µM), usual class: inhibitors; 62% of 890 active; AID 720584; further: nearly all actives have a fitted effect of over 75% in size
# Hits are given with their value; . = inactive; ? = inconclusive; / = no result given. Unless noted, the call rests on the fitted dose curve; in most records, active means well fitted curve in the direction sought with a large enough effect; inconclusive means small, poorly fitted or top-dose-only effect, or another doubt; inactive means no such curve, though single readings can be large; an effect the other way counts as inactive or inconclusive.
SMILES,uPA generation,TSHR antagonist,PLK1 PBD block,TSG101-PTAP inh,VDR inhibitor,TbPYK confirm,TbPYK ADP-Glo
CCC(C)C(=O)OC1C(O)C2C(CN3CC(C)CCC3[C@]2(C)O)C2C[C@]34O[C@@]5(O)C(OC(=O)C(C)(O)CC)CCC3(C)C5C(OC(C)=O)C(OC(C)=O)C4[C@@]21O (some centres undefined),/,/,/,/,.,/,/
CNC(=S)N(C)CCc1cc2c(c(OC)c1/C=C1/C(=O)NC(=O)N(C)C1=O)OCO2,.,.,?,.,.,/,/
CCOC(=O)CSCCOc1ccc(C=C2C(=O)NC(=O)NC2=O)cc1OC,.,.,8.4µM,.,?,16µM,?
O=C1NC(=O)N(CC2CCCO2)C(=O)/C1=C/c1cccs1 (centres undefined),.,.,?,.,.,/,/
O=C1NC(=O)C(=Cc2ccc(OCC(=O)N3CCOCC3)cc2)C(=O)N1,.,.,27µM,.,.,18µM,?
Cc1cc(C)n2nc(SC(C)C(=O)N3CCC4(CC3)OCCO4)nc2n1 (centres undefined),.,.,.,/,.,.,.
CCc1ccccc1N1C(=O)/C(=C/c2ccc(N3CCN(C)CC3)o2)C(=O)NC1=S,.,.,.,?,.,/,/
O=C1NC(=O)C(=Cc2ccc(-c3ccccc3[N+](=O)[O-])o2)C(=O)N1,.,.,1.3µM,.,40µM,?,?
CCOc1ccccc1N1C(=O)NC(=O)/C(=C/c2ccc3c4c(cccc24)CC3)C1=O,.,.,6.7µM,.,?,?,?
COc1ccc2c3c1OC1C[C@@H](O)C=C[C@@]31CCN(C)C2 (some centres undefined),/,/,/,/,.,/,/
Cc1cccc(N2C(=O)NC(=O)/C(=C/c3cc4c(cc3[N+](=O)[O-])OCO4)C2=O)c1,.,.,5.3µM,.,?,20µM,?
COc1ccc(S(=O)(=O)N(C)C[C@H]2OCCCC[C@H](C)Oc3ccc(N(C)C)cc3C(=O)N([C@H](C)CO)C[C@@H]2C)cc1,/,/,.,/,/,11µM,?
COc1ccc(CN2C(=O)NC(=O)/C(=C/c3cc(OC)c(OC)c(OC)c3)C2=O)cc1,.,.,12µM,.,?,?,.
O=C1NC(=O)C(=Cc2ccc(SC3CCCCC3)o2)C(=O)N1,?,.,0.6µM,.,?,28µM,40µM
O=C(COc1ccc(S(=O)(=O)N2CCOCC2)cc1)N1CCN(Cc2ccc3c(c2)OCO3)CC1,/,.,.,.,.,/,/
O=C1NC(=O)C(=Cc2cc3c(cc2[N+](=O)[O-])OCO3)C(=O)N1,.,.,13µM,.,40µM,8.9µM,?
CCOC(=O)[C@]12Cc3ccsc3[C@H]1N(Cc1ccccc1)C(=O)c1ccccc12,.,/,.,.,.,/,/
C=CCC1C(=O)NC(=S)NC1=O,.,.,30µM,.,89µM,0.56µM,1.8µM
O=C(NCc1ccccc1)c1onc(CSc2ccccc2)c1C(=O)NCC1CC1,?,.,.,.,.,/,/
CCOC(=O)c1c(/N=C/C2C(=O)NC(=S)NC2=O)sc2c1CCC2,.,.,.,?,?,?,?
C[C@@]12CCC(=O)C=C1C=C[C@H]1[C@H]3CC[C@](O)(CCC(=O)O)[C@]3(C)CC[C@@H]12,/,/,/,/,.,/,/
O=[N+]([O-])c1ccc([As](=O)(O)O)cc1,/,/,/,/,.,/,/
COC1CC(C)C(OC)c2cc(O)cc(c2O)NC(=O)C(C)=CC=CC(C)C(OC(N)=O)C(C)=CC(C)C1OC (centres undefined),.,/,19µM,.,?,?,13µM
CN(C)c1ccc(C=C2C(=O)NC(=O)NC2=O)cc1[N+](=O)[O-],.,.,7.5µM,.,.,16µM,32µM
CC(C)N(C(=O)Cn1c(=O)oc2ccccc21)c1ccccc1,.,.,.,.,.,/,/
SMILES,uPA generation,TSHR antagonist,PLK1 PBD block,TSG101-PTAP inh,VDR inhibitor,TbPYK confirm,TbPYK ADP-Glo
Cn1cccc1/C=C1/C(=O)NC(=S)N(Cc2ccc(F)cc2)C1=O,.,.,0.67µM,.,?,3.5µM,?
N#Cc1ccc(CN2CC[C@@]3(CCCNC3)C2)cc1,/,/,/,/,.,/,/
Cc1ccccc1N1C(=O)/C(=C/c2ccco2)C(=O)NC1=S,/,.,/,/,/,/,/
O=C1NC(=O)C(=Cc2ccccc2[N+](=O)[O-])C(=O)N1,.,/,12µM,.,?,8.9µM,28µM
CNS(=O)(=O)c1ccc(-c2ccc(C=C3C(=O)NC(=O)NC3=O)o2)cc1,.,.,2.1µM,.,45µM,2.8µM,10µM
N#Cc1c(/N=C/C2C(=O)NC(=S)NC2=O)sc2c1CCCC2,.,.,?,.,?,/,/
CCOc1cc(C=C2C(=O)NC(=O)NC2=O)cc([N+](=O)[O-])c1O,/,.,/,/,/,/,/
CCOC(=O)c1c(C)n(Cc2ccc(F)cc2)c2ccc(O)cc12,.,.,.,.,.,?,18µM
COc1ccc(CN2C(=O)NC(=O)/C(=C/c3ccc(OC)c(OC)c3OC)C2=O)cc1,.,.,8.4µM,.,?,28µM,?
CCN(CC)c1ccc(/C=C2/C(=O)NC(=O)N(CC3CCCO3)C2=O)cc1 (centres undefined),.,.,?,.,.,/,/
O=C(O)[C@@H]1Cc2[nH]cnc2C(c2cccnc2)N1 (some centres undefined),/,/,/,/,.,/,/
COc1ccc(N2C(=O)/C(=C/c3ccc(C)o3)C(=O)NC2=S)c(OC)c1,.,.,11µM,.,.,1.4µM,13µM
C[C@@H]1Cc2c(Cl)cc(C(=O)N[C@H](Cc3ccccc3)C(=O)O)c(O)c2C(=O)O1,/,/,/,/,.,/,/
CCC(Sc1ccccc1)C(=O)OC1CC2CCC(C1)N2C (centres undefined),/,/,/,/,.,/,/
CCCN(CCC)[C@@H]1CCc2c(OC)cccc2[C@@H]1C,/,/,/,/,.,/,/

# Compound activity from PubChem.
